High-throughput results: PubChem, National Center for Advancing Translational Sciences (NCATS)
Only some compounds are listed: those with a hit (about 12% of all), similar ones and a draw of the others.
BAZ2B inh = qHTS Assay for Inhibitors of BAZ2B. Bromodomain adjacent to zinc finger domain protein 2B (Homo sapiens), Q9UIF8. AlphaScreen BAZ2B-H3K14Ac peptide displacement. Potency, µM (highest dose often 114 µM), inactives show at the top dose activity change, negative = inhibition, most hits filed as inhibitors. actives 4.4% (n = 360,000); further: on the % scale 0 is the no-effect control and ±100 the full control effect; nearly all actives have a fitted effect of over 60% in size
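BAZ2B (50 nM) with biotin-H3(5-23)K14Ac peptide (50 nM) in PBS pH 7.4, 0.01% Tween-20, preformed 30 min, then compound 30 min at room temperature; top concentration 110uM. AlphaScreen streptavidin donor/nickel chelate acceptor beads (10 ug/mL final), 20 min dark, signal read.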
L3MBTL1 block = qHTS Assay for the Inhibitors of L3MBTL1. Lethal(3)malignant brain tumor-like protein 1 (Homo sapiens), Q9Y468. AlphaScreen L3MBTL1–H3K9me1 peptide binding. Potency, µM (doses to about 57.1 µM), for the others: at the highest dose activity, negative = inhibition, actives largely listed as inhibitors. actives 0.66% (n = 230,000). AID 485360, 2010; further: on the % scale 0 is the no-effect control and ±100 the full control effect; nearly all actives have a fitted effect of over 60% in size
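Displacement of a biotinylated histone H3(1-15) peptide monomethylated at Lys9 (75 nM) from L3MBTL1 (50 nM) was measured by AlphaScreen after a 30 min room-temperature compound incubation; cefsulodin titration served as intraplate control.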
JMJD2A Tudor = qHTS Assay for Inhibitors of JMJD2A-Tudor Domain; AID 504339, 2011; AlphaScreen JMJD2A-Tudor / H3K4me3 peptide binding; Potency, µM (doses to about 114 µM), inactives show top-dose activity change, negative = inhibition, actives largely listed as inhibitors; actives 4.4% (n = 390,000); further: on the % scale 0 is the no-effect control and ±100 the full control effect; nearly all actives have a fitted effect of over 50% in size
Sfp inh = qHTS Assay for Inhibitors of Bacillus subtilis Sfp phosphopantetheinyl transferase (PPTase). 4'-phosphopantetheinyl transferase ffp (Bacillus subtilis), Q9F4F7. Biochemical Sfp PPTase activity, qHTS. Potency, µM, without a hit: largest response in the series, negative = inhibition, usual class: inhibitors. actives 3.5% (n = 310,000);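 further: the enzyme is Sfp with the accession as filed and its product quenches rhodamine fluorescence; 0% = enzyme reaction without inhibitor and -100% = no enzyme wells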
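With Hepes-Na pH 7.6 buffer containing 10 mM MgCl2, Sfp (15 nM) modified BHQ-2-YbbR (12.5 uM) using rhodamine-CoA (5 uM). Two reads 30 minutes apart at 525/598 nm yielded each well's rate.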
G9a inh = qHTS Assay for Inhibitors of Histone Lysine Methyltransferase G9a. Histone-lysine N-methyltransferase EHMT2 (Homo sapiens), Q96KQ7. G9a H3K9 monomethylation, AlphaScreen, 2 h. AID 504332, 2011. Potency, µM (top dose mostly 102 µM), for the others: top-dose activity, negative = inhibition, most hits filed as inhibitors. actives 8.8% (n = 350,000); further: on the % scale 0 is the no-effect control and ±100 the full control effect; nearly all actives have a fitted effect of over 75% in size
Target sequence (Q96KQ7 913-1193 limits assumed): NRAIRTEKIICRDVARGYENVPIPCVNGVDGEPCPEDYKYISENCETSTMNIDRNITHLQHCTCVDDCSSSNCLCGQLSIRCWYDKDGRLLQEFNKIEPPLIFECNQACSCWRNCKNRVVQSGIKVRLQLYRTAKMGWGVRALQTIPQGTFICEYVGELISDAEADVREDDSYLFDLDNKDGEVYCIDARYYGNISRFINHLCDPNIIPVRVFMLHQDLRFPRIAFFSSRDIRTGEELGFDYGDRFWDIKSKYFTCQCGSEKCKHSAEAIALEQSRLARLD
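Enzyme 20 nM + cpd, 15 min RT; add b-H3K9 pep 500 nM / SAM 20 uM; 2 h RT; anti-H3K9me1 Ab 0.5 ug/mL + SA donor / anti-rabbit acceptor beads 20 ug/mL each, 10 min; AlphaScreen read.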
HP1b chromo inh = HTS for Inhibitors of HP1-beta Chromodomain Interactions with Methylated Histone Tails; AID 540317, 2011; actives 0.56% (n = 390,000); Potency, µM (doses to about 114 µM), inactives show top-dose activity change, negative = inhibition, most hits filed as inhibitors; AlphaScreen HP1-beta / biotin-H3K9me3 peptide binding; further: nearly all actives have a fitted effect of over 70% in size
Target sequence (P83916 whole entry, looked up): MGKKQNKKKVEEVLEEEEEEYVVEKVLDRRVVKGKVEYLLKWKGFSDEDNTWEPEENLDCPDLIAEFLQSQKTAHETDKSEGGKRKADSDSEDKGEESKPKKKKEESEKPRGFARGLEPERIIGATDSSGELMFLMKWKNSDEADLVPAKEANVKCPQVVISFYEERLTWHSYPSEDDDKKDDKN
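AlphaScreen: HP1-beta (50 nM) preformed 30 min with biotin-H3(1-18)K9me3 peptide (50 nM) in PBS pH 7.4, 0.01% Tween-20. Compound added for 30 min at RT, then streptavidin donor/nickel chelate acceptor beads (10 ug/mL) for 30 min.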
* = called active by the depositor; ? = inconclusive; · = not tested or not shown; [ ] = dose if it differs, or a comment. The call rests on the fitted dose curve; in most records, active means well fitted curve in the direction sought with a large enough effect; inconclusive means small, poorly fitted or top-dose-only effect, or another doubt; inactive means no such curve, though single readings can be large; an effect the other way counts as inactive or inconclusive. Potency means the concentration at half of the fitted maximal effect.

SMILES | BAZ2B inh | L3MBTL1 block | JMJD2A Tudor | Sfp inh | G9a inh | HP1b chromo inh
CC(C)(NO)/C(=N\O)c1ccc(Cl)cc1 | 56µM* | 2% | 40µM* | -7% | 10µM* | -8%
Brc1ccc(/C=N/Nc2nncc(-c3ccccc3)n2)o1 | -4% | 19% | · | 19% | 1% | ·
Cc1cccc(Nc2cc(C)nc3ccccc23)c1 | -6% | -5% | -10% | 8% | · | 40%
O=S(=O)(N/N=C\c1ccccc1O)c1ccc(Cl)cc1 | -25% | · | -28% | 19% | ? | 14%
O=C(c1ccccc1)N1CCN(C2CCCCCC2)CC1 | 56µM* | · | 3.2µM* | -14% | ? | ?
O=C(C[n+]1ccc(-c2cc(C(=O)Nc3cccc(C(F)(F)F)c3)c3ccccc3n2)cc1)c1cccc([N+](=O)[O-])c1 | · | ? | -15% | 50µM* | 50µM* | ?
CCNc1ncc2nc(-c3ccccc3)c(=O)n(CCC#N)c2n1 | · | · | · | 24% | 7%[0.501 µM] | ·
COc1ccc(-c2oc3ccc(C)cc3c(=O)c2O)cc1OC | · | · | · | 1% | · | ·
CCc1ccc(NC(=O)CN(C)S(=O)(=O)c2ccc3c(c2)c(=O)n(C)c(=O)n3C)cc1 | -3% | · | 5% | · | -4%[59 µM] | 33%
CCOC(=O)C1CCCN(C(=O)Cn2ncn3c(cc4sc(CC)cc43)c2=O)C1 (stereo not given) | 4% | · | 4% | · | -24%[59 µM] | 34%
CC(C)c1nc2sc3c(SCC(=O)NCc4ccco4)ncnc3c2c2c1CCC2 | 56µM* | ? | 56µM* | 25µM* | 45µM* | -5%
Cc1ccc2c(c1)c1nnc(SCC(=O)Nc3ccc(N(C)C)cc3)nc1n2CC(=O)O | ? | ? | ? | 79µM* | 25µM* | -1%
CCCCCOC(=O)CSc1ncnc2sc3c(c12)CCC(C)C3 (stereo not given) | 413% | · | 89% | · | 136%[59 µM] | 267%
O=C(CSc1nc2c(sc3ccccc32)c(=O)n1CCO)NCC1CCCO1 (stereo not given) | 6% | 1% | 1% | 7% | -37%[12.7 µM] | 56%
Clc1ccc(C2=CC(c3ccco3)n3ncnc3N2)cc1 (stereo not given) | ? | 3% | ? | ? | 8.9µM* | 27%
CC(C)[C@H](NC(=O)OC(C)(C)C)C(=O)N/N=C/c1cccc2nccnc12 | -39% | · | -8% | 16% | 4.5µM* | 18%
O=C(N=C1SC2CS(=O)(=O)CC2N1c1ccccc1C(F)(F)F)C1CCCO1 (stereo not given) | -5% | · | 9% | 9% | 50% | 12%
CCCCOC(=O)/C(C#N)=C/c1ccc(-c2ccc(Br)cc2)o1 | 2% | · | -8% | · | -27%[59 µM] | 25%
O=[N+]([O-])c1ccc(Cl)cc1P(=O)(O)c1cc(Cl)ccc1[N+](=O)[O-] | · | · | -19% | · | · | 36%
Cc1cc(C(=O)O)ccc1NCc1ccncc1 | -39% | 1% | -14% | 4% | ? | 40%
CCOc1ccccc1NC(=O)c1sc2nc3n(c(=O)c2c1C)CCCCC3 | 5% | · | -12% | · | -1%[59 µM] | 6%
CN(C)C=Nc1nonc1-c1ncn[nH]1 | -10% | 3% | 2.5µM* | ? | 22µM* | 10%
CNC(=O)c1cc(Oc2ccc(NC(=O)Nc3ccc(Cl)c(C(F)(F)F)c3)cc2)ccn1 | -12% | 2% | ? | -3% | 28%[2.33 µM] | 1%
Cc1ccc(C)n1-c1sc2c(c1C(=O)O)CCCC2 | ? | ? | 22µM* | -17% | 45µM* | ?
Cc1ccc(NCc2nnc3n2CCCCC3)cc1Cl | 27% | · | -4% | · | 6%[59 µM] | 42%[57 µM]
SMILES | BAZ2B inh | L3MBTL1 block | JMJD2A Tudor | Sfp inh | G9a inh | HP1b chromo inh
Cc1ccc(S(=O)(=O)N2CCCCC2)cc1C(=O)NCCC1=CCCCC1 | 9% | 7% | -12% | · | 10%[0.501 µM] | 18%
COc1ccc(OCC(O)Cn2cnc(-c3ccc(Br)cc3)c2)cc1 (stereo not given) | -38% | -7% | -24% | 5% | 18µM* | -8%
CN(Cc1c(F)cccc1Cl)C(=O)c1ccc2ccccc2n1 | -12% | · | -1% | 0% | -9% | 27%
COCCNc1cc(-c2ccccc2C)ncn1 | · | · | · | -20% | 2%[0.501 µM] | ·
O=C(COc1ccc(Cl)cc1)NCc1nnc(SCC(=O)Nc2ccccc2F)o1 | -7% | · | -6% | 1% | -2%[59 µM] | 31%
O=C(Nc1nc2c(s1)CCc1ccccc1-2)c1cccs1 | 8% | 6% | -7% | -10% | ? | 51%
COc1cccc(/C=N/Nc2nc3ccccc3n3cnnc23)c1O | ? | -18% | -22%[57.1 µM] | 18% | 75%[59 µM] | 35%
CN(C)S(=O)(=O)c1cc(NC(=O)CN2CCN(c3ccccc3F)CC2)ccc1Cl | -27% | · | -8% | 11% | 8%[59 µM] | 15%
Oc1ccc(Cc2ccccc2)c2cccnc12 | · | · | 79µM* | · | · | 34%
CCc1nnc(NC(=O)c2nc(S(C)(=O)=O)ncc2Cl)s1 | -27% | · | 10µM* | · | 7.1µM* | 46%
COc1ccc(C(=O)Nc2nc3ccc(S(C)(=O)=O)cc3s2)cc1 | 11% | 9% | -1% | 1% | ? | 42%
CCOc1cc(C(c2c(C)[nH]n(-c3ccccc3)c2=O)c2c(C)[nH]n(-c3ccccc3)c2=O)ccc1O | 11µM* | · | 50µM* | · | ? | ?
Cn1cc([N+](=O)[O-])c(C(=O)Nc2ccc(-c3nc4ccccc4[nH]3)cc2)n1 | ? | 5% | 56µM* | 8% | -9%[59 µM] | 12%
COC(=O)COc1ccc(NC(=O)C(c2ccccc2)c2ccccc2)cc1 | ? | ? | -19% | 16% | -2% | -3%
COC(=O)C1=C(C)N(Cc2cccnc2)C(=O)/C1=C\c1sccc1C | 35µM* | ? | 45µM* | -22% | · | 35µM*
Cc1ccccc1-c1n[nH]c(=S)n1/N=C/c1c(C)nn(-c2ccccc2)c1C | -5% | -1% | ? | ? | 1µM* | 25%
Clc1ccc(OCCn2ccnc2)cc1Cl | 50µM* | 10% | 5.6µM* | -24% | · | ?
COc1ccccc1NC(=O)CCN1C(=O)/C(=C\c2cc(OC)c(OC)c(OC)c2)SC1=S | -4% | · | -10% | 56µM* | -14% | 15%
